# p53 reactivator: qHTS assay for re-activators of p53 using a Luc reporter; Potency, µM (doses to about 92.2 µM), for the others: top-dose activity change, positive = activation, usual class: activators; AID 504706, 2011; 0.063% of 320,000 active; H1299 p53-A138V BP100-luciferase reporter, luminescence, 24 h; note: potency is the fitted concentration of half-maximal effect; % of control where 0% means no effect; nearly all actives have a fitted effect of over 45% in size
#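 H1299 (p53-null), stable ts p53-A138V + BP100-Luc; 1000 cells/well, Opti-MEM/10% FBS; cpd 4 pt, 1:5; 24 h, 37 deg C, 5% CO2; detection reagent 10 min RT; luminescence.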
# Apoferritin bind: qHTS Assay for Identification of Novel General Anesthetics | apoferritin/1-aminoanthracene competitive binding, fluorescence | Potency, µM (highest dose often 77.5 µM), without a hit: top-dose activity change, negative = displacement, usual class: inhibitors | 0.074% of 350,000 active | AID 485281, 2010; note: potency is the fitted concentration of half-maximal effect; % is set by controls: 0 for no effect and ±100 for the full control effect; nearly all actives have a fitted effect of over 20% in size
# Target sequence (P02791 2-175 limits assumed): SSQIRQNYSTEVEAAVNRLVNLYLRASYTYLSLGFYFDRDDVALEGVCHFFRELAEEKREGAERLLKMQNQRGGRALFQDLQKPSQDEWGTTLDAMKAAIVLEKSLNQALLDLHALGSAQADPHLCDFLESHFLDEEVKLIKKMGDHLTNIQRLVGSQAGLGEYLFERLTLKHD
#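 Concentration-response curves derived by four-parameter Hill fitting of normalized fluorescence, where compounds displaced 1-AMA from 10 uM horse apoferritin following a brief 10 min room-temperature incubation; propofol titration acted as positive control.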
# BRCA1 expr act: qHTS Assay to Identify Small Molecule Activators of BRCA1 Expression | MCF7-BRCA1-FFLuc reporter, luminescence, 48 h; response scale: scaled: vehicle 0%, 10 µM genistein 100% | Potency, µM (top dose mostly 46.1 µM), inactives show top-dose activation, hits mostly activators | 1.1% of 380,000 active | AID 624202, 2012; note: potency is the fitted concentration of half-maximal effect; nearly all actives have a fitted effect of over 80% in size
#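 Using MCF7 cells harboring a BRCA1 firefly luciferase reporter, plated 2 h before compound pinning, the screen measured luminescence after 48 h incubation. Responses were normalized to DMSO and 10 microM genistein, then fitted for concentration-effect.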
# miR-21 reporter: qHTS Assay for Modulators of miRNAs and/orActivators of miR-21; 340,000 tested, under 10 active; Potency, µM (top dose mostly 38.3 µM), without a hit: at the highest dose activity change, positive = activation, hits mostly activators; AID 2288, 2010; HeLa miR-21 FLuc reporter, luciferase, 48 h;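 note: % of control where 0% means no effect; miR-21 action dims this reporter so a rising signal means less miR-21 action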
#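 HeLa miR-21-FLuc reporter line, endogenous miR-21; 2000 cells/well in DMEM/10% FBS; compound titration up to ~40uM final, 48 h, 37 degree Celsius; luciferase detection reagent, 15 min lysis, CCD luminescence.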
# Numbers without * were called inactive; ? = inconclusive; . = no result given. The list is not random: actives were taken first. Their share in the collection is about 1.1%. Calls come from the whole dose curve; as a rule, active = well fitted curve in the direction sought with a large enough effect; inconclusive = small, poorly fitted or top-dose-only effect, or another doubt; inactive = no such curve, though single readings can be large; an effect the other way counts as inactive or inconclusive.
SMILES,p53 reactivator,Apoferritin bind,BRCA1 expr act,miR-21 reporter
Cc1ccc(NC(=O)N2CCc3cc(S(=O)(=O)N4CCC(C)CC4)ccc32)cc1F,.,55%,.,-3%
CC(C)C(=O)Nc1cccc(-c2csc(-c3ccccc3)n2)c1,?,-2%,69%,-44%
CC1(C(=O)Nc2cccc(OC(F)(F)F)c2)Cc2c(-c3ccc4c(c3)OCO4)ccnc2O1 (stereo unspecified),.,.,-43%,.
CC(=O)c1ccc(OCc2cc(C(=O)N3CCN(c4ccccc4)CC3C)no2)cc1 (stereo unspecified),?,-9%,?,-34%
Cc1nc(-c2ccc(NC(=O)C3CC3)cc2)cs1,28%,-8%,?,-59%
CCSc1nnc(NC(=O)c2cccc3ccccc23)s1,1%,-9%,-30%,-16%
CCOc1ccccc1NC(=O)CN1C(=O)COc2ccc(S(=O)(=O)N3CCCCC3)cc21,.,2%,.,-3%
O=C(c1cc(-c2ccccc2O)on1)N1CCc2ccccc2C1,?,?,10µM*,-61%
Cc1ccc(S(=O)(=O)n2nc(-c3ccco3)nc2SCc2ccccc2)cc1,24%,?,11µM*,-44%
O=C(Nc1nncs1)C1CCCC1,.,.,4%,.
COc1cccc2oc3ccc(C#CC4(N)CCCCC4)cc3c(=O)c12,.,105%,7.9µM*,-92%
Cc1cc(C)cc(-n2nnc(C(=O)NCc3ccco3)c2N)c1,0%,-5%,1%,-4%
COc1ccc(Nc2nc(-c3cccnc3)cs2)c(OC)c1,6%,-15%,11µM*,-32%
CCOc1ccccc1NC(=O)CSc1c(C)cnc2c1c(=O)n(C)c(=O)n2C,.,-1%,.,-1%
CCc1nc2c(OCc3cc(Cl)cc(Cl)c3)cccn2c1N(C)C(=O)Nc1ccccc1OC,.,.,0%,.
COc1ccc(C(=O)CSc2nc3cc(C(=O)NC4CCCC4)ccc3c(=O)n2CC2CCCO2)cc1 (stereo unspecified),.,-11%,24%,-2%
C=CCNC(=O)CCc1nnc(C2(c3ccc(Cl)cc3)CCC2)o1,?,-6%,13µM*,-59%
COc1ccc2cc3c(N)c(C(=O)NCc4ccco4)sc3nc2c1,-4%,-3%,5.6µM*,-11%
COc1ccccc1-c1nc(COc2ccc(Cl)cc2Cl)no1,25%,-13%,4.5µM*,-70%
O=C(Cc1ccccc1)Nc1ccc(CN2CCOCC2)cc1,?,-2%,10µM*,-34%
CCN1CCc2nc(NC(=O)c3ccc4c(c3)OCCO4)sc2C1,9%,-9%,4.5µM*,-32%
O=C(Cc1cccs1)Nc1ccc(Cl)cc1,15%,-8%,52%,-33%
Cn1c2ccccc2c(=O)c2ccc(C#Cc3ccccn3)cc21,14%,-3%,11µM*,-40%
CC(C)Oc1ccc(C(=O)NC2CCS(=O)(=O)C2)cc1 (stereo unspecified),1%,1%,0%,-12%
S=C(NCc1ccco1)Nc1ccc(Br)cc1Cl,27%,-13%,10µM*,-22%
SMILES,p53 reactivator,Apoferritin bind,BRCA1 expr act,miR-21 reporter
O=C(Cc1ccccc1)NCCC1=CCCCC1,14%,-3%,54%,-21%
Cc1cccc(OCCNc2ccc(C(F)(F)F)cc2[N+](=O)[O-])c1,5%,-10%,3.2µM*,-7%
O=C(NCCc1ccc(F)cc1)c1cccs1,?,-7%,11µM*,-53%
CC(C)Oc1ccc(C(=O)NC2CCCCC2)cc1,25%,-7%,4.5µM*,-51%
O=C(COC(=O)c1c[nH]c2ccccc12)NC1CCCC1,12%,.,7%,.
O=C(NCCc1ccccc1)Nc1ccc(Cl)cc1,?,3%,5µM*,-60%
CCC(C)(C)C(=O)Nc1nnc(CCc2ccccc2)s1,18%,?,8.9µM*,-51%
CCCCCC(=O)NNC(=O)Nc1ccccc1,3%,5%,1%,-1%
Cc1ccc(NC(=O)CCn2nnc3ccccc32)cc1,3%,-9%,11µM*,-52%
O=C(CCCc1ccccc1)NCCC1=CCCCC1,22%,?,3.2µM*,-8%
CCN(CC)C(=S)SCC(=O)c1ccc(F)cc1,16%,?,3.2µM*,-49%
COc1ccc(NC(=O)C2(C)CCN2CC2CCCCC2)cc1OC (stereo unspecified),.,.,-8%,.
CCOC(=O)c1csc(NC(=O)c2cccs2)n1,?,-8%,7.9µM*,-38%

# Assay outcomes deposited in PubChem BioAssay by National Center for Advancing Translational Sciences (NCATS).
